Holding throughout (experiment): qHTS profiling for inhibitors of Plasmodium falciparum proliferation (AID 504749); further: nearly all actives have a fitted effect of over 60% in size
Common to all, as to settings: P. falciparum in erythrocytes, SYBR Green DNA, 72 h; series mostly up to 28.7 µM

One assay relates to AS120. The procedure, abridged:
(§1)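 Infected RBCs, 0.3% parasitemia/2.5% Hct final; cpd 72 h, 37 C, 5% CO2; lysis buffer with saponin/triton/SYBR Green I, o/n RT dark; FI 485/535; norm. to artemisinin (0.29 uM) and DMSO.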

In the next assay the test system is ATS189. The procedure, abridged: as §1
The next assay concerns ATS95. Put shortly:
as §1

For another assay, the system named is C2A. Put shortly: as §1
The test system of the next assay is CP185. Put shortly:
as §1

In another assay the test system is CP191. Put shortly:
as §1

The subject of the next assay is CP192. The procedure, abridged:
as §1

The test system of a further assay is CP194. Put shortly:
as §1

A further assay deals with CP201. Put shortly:
as §1

SMILES strings stand for the structures. Inconclusive results are not listed. Active and inactive are the calls of the source. The call rests on the fitted dose curve; in most records, active means well fitted inhibition curve with a large enough effect; inconclusive means small, poorly fitted or top-dose-only effect; inactive means flat fitted curve, though single readings scatter.

In PubChem BioAssay (NCATS) one finds Potency data, which are given here for 25 compounds.
Potency means the concentration at half of the fitted maximal effect.

For the compound `CCC(C)(C)c1ccc(CC(C)CN2C[C@@H](C)O[C@@H](C)C2)cc1` (stereo partly drawn), the Potency entry in the assay with AS120, in the assay on ATS189, with ATS95, with C2A, in the assay on CP185 and in the assay on CP191 was “inactive” in each case. Also, the Potency result in the assay on CP192, with CP194 and with CP201 was “inactive” in each case.

With `COc1cc(NS(=O)(=O)c2ccc(N)cc2)nc(OC)n1`, the Potency result in the assay with AS120, in the assay with ATS189, in the assay with ATS95, in the assay on C2A, with CP185 and in the assay with CP191 was “inactive” in each case. Moreover, the Potency result in the assay on CP192, with CP194 and in the assay on CP201 was “inactive” in each case.

In the case of `COc1cc2c(Nc3ccc(Br)cc3F)ncnc2cc1OCC1CCN(C)CC1`, the Potency in the assay on AS120 was 3160 nM (active); in the assay on ATS189, 5010 nM (active); with ATS95, 3550 nM (active); in the assay on C2A, 3160 nM (active); in the assay with CP185, 3550 nM (active); with CP191, 3160 nM (active).

As for `Nc1nc(N)c2nc(CNc3ccc(C(=O)NC(CCC(=O)O)C(=O)O)cc3)cnc2n1` (stereo not drawn), the Potency entry in the assay with AS120, in the assay with ATS189, with ATS95, in the assay on C2A, with CP185 and with CP191 was “inactive” throughout. Further, the Potency entry in the assay on CP192, in the assay on CP194 and in the assay on CP201 was “inactive” in each case.

As for `Nc1nc(N)nc(-c2cc(Cl)ccc2Cl)n1`, the Potency entry in the assay with AS120, in the assay on ATS189, in the assay with ATS95, in the assay with C2A, in the assay on CP185 and in the assay with CP191 was “inactive” each time. Further, the Potency result in the assay with CP192, in the assay on CP194 and in the assay on CP201 was “inactive” each time.

With `COc1nc(N)nc2c1ncn2[C@@H]1O[C@H](CO)[C@@H](O)[C@@H]1O`, the Potency entry with AS120, in the assay with ATS189, in the assay with ATS95, with C2A, with CP185 and with CP191 was “inactive” each time. In addition, the Potency entry in the assay with CP192, in the assay with CP194 and in the assay with CP201 was “inactive” in each case.

Regarding `CC(=O)Oc1ccccc1C(=O)Nc1ncc([N+](=O)[O-])s1`, the Potency entry with AS120, in the assay with ATS189, in the assay with ATS95, in the assay on C2A, in the assay with CP185 and in the assay with CP191 was “inactive” throughout. Moreover, the Potency entry with CP192, in the assay with CP194 and in the assay with CP201 was “inactive” throughout.

In the case of `CC(C)NCC(O)c1ccc(NS(C)(=O)=O)cc1` (stereo not drawn), the Potency result with AS120, with ATS189, in the assay with ATS95, in the assay with C2A, in the assay with CP185 and in the assay with CP191 was “inactive” in each case. In addition, the Potency result in the assay with CP192, with CP194 and in the assay with CP201 was “inactive” throughout.

Consider `Cc1oc(=O)oc1CN1CCN(c2cc3c(cc2F)c(=O)c(C(=O)O)c2n3C(C)S2)CC1` (stereo not drawn), for which the Potency in the assay on AS120 is 11200 nM (active); in the assay on ATS189, 8910 nM (active); in the assay with ATS95, 12600 nM (active); in the assay with C2A, 10000 nM (active); in the assay with CP185, 10000 nM (active); in the assay with CP191, 12600 nM (active).

As for `COc1ccc2cc3[n+](cc2c1OC)CCc1cc2c(cc1-3)OCO2`, the Potency in the assay on AS120 was 1260 nM (active); with ATS189, 1410 nM (active); in the assay with ATS95, 1120 nM (active); with C2A, 1000 nM (active); with CP185 it was 708 nM (active); in the assay on CP191, 891 nM (active). Moreover, the Potency is 849 nM (active) in the assay with CP192, 2130 nM (active) in the assay with CP194 and 1690 nM (active) in the assay with CP201.

`COC(=O)Nc1nc2ccc(C(=O)c3ccccc3)cc2[nH]1`: the Potency result with AS120, in the assay on ATS189, in the assay with ATS95, in the assay with C2A, in the assay on CP185 and in the assay on CP191 was “inactive” throughout. In addition, the Potency result with CP192, in the assay with CP194 and in the assay on CP201 was “inactive” each time.

For the compound `CNC1CCCN(c2c(F)cc3c(=O)c(C(=O)O)cn(C4CC4)c3c2OC)C1` (stereo not drawn), the Potency entry in the assay with AS120, in the assay on ATS189, with ATS95, with C2A, in the assay with CP185 and with CP191 was “inactive” each time. Further, the Potency entry with CP192, in the assay with CP194 and in the assay on CP201 was “inactive” in each case.

Consider `N=C(N)c1ccc(OCCCCCOc2ccc(C(=N)N)cc2)cc1`, for which the Potency in the assay with AS120 is 891 nM (active); with ATS189 it was 1410 nM (active); in the assay with ATS95, 1120 nM (active); in the assay with C2A it was 1260 nM (active); with CP185, 1120 nM (active); in the assay on CP191 it was 398 nM (active). For the same compound, the Potency in the assay on CP192 is 1070 nM (active); in the assay with CP194, 849 nM (active); in the assay with CP201 it was 1690 nM (active).

On to `N[C@@H](C(=O)N[C@@H]1C(=O)N2C(C(=O)O)=C(Cl)CS[C@H]12)c1ccccc1`, for which the Potency result in the assay on AS120, in the assay with ATS189, in the assay on ATS95, with C2A, in the assay with CP185 and in the assay on CP191 was “inactive” each time. In addition, the Potency entry in the assay on CP192, in the assay on CP194 and in the assay with CP201 was “inactive” throughout.

Regarding `NC(=O)N1c2ccccc2CC(=O)c2ccccc21`, the Potency entry with AS120, in the assay on ATS189, in the assay with ATS95, in the assay on C2A, with CP185 and with CP191 was “inactive” in each case. For the same compound, the Potency entry in the assay on CP192, in the assay with CP194 and in the assay with CP201 was “inactive” throughout.

Turning to `CN(CCOc1ccc(CC2SC(=O)NC2=O)cc1)c1ccccn1` (stereo not drawn), the Potency result with AS120, in the assay on ATS189, in the assay with ATS95, in the assay with C2A, in the assay with CP185 and in the assay on CP191 was “inactive” each time. The Potency entry in the assay on CP192, with CP194 and in the assay with CP201 was “inactive” each time.

As to `CN(C)CCc1c[nH]c2ccc(CS(=O)(=O)N3CCCC3)cc12`, the Potency result in the assay on AS120, in the assay on ATS189, in the assay on ATS95, with C2A, in the assay on CP185 and in the assay on CP191 was “inactive” throughout. Besides, the Potency result in the assay with CP192, with CP194 and with CP201 was “inactive” in each case.

For `COc1ncnc(NS(=O)(=O)c2ccc(N)cc2)c1OC`, the Potency entry in the assay on AS120, with ATS189, in the assay on ATS95, in the assay on C2A, in the assay with CP185 and in the assay with CP191 was “inactive” throughout. For the same compound, the Potency entry with CP192, in the assay on CP194 and with CP201 was “inactive” each time.

For `NC(N)=NC(N)=NCCc1ccccc1`, the Potency entry with AS120, in the assay with ATS189, in the assay on ATS95, in the assay on C2A, in the assay on CP185 and with CP191 was “inactive” in each case. For the same compound, the Potency entry in the assay on CP192, with CP194 and in the assay with CP201 was “inactive” each time.

Consider `Cc1cccc(N(C)C(=S)Oc2ccc3ccccc3c2)c1`, for which the Potency result in the assay on AS120, in the assay with ATS189, with ATS95, with C2A, with CP185 and with CP191 was “inactive” throughout. The Potency result with CP192, in the assay on CP194 and in the assay on CP201 was “inactive” in each case.

With `CN1CCN(c2c(F)cc3c(=O)c(C(=O)O)cn(CCF)c3c2F)CC1`, the Potency result in the assay with AS120, in the assay with ATS189, in the assay on ATS95, in the assay on C2A, in the assay on CP185 and in the assay on CP191 was “inactive” each time. The Potency entry in the assay on CP192, with CP194 and in the assay with CP201 was “inactive” in each case.

`CCc1cc(C(N)=S)ccn1`: the Potency entry in the assay on AS120, in the assay with ATS189, with ATS95, in the assay on C2A, in the assay on CP185 and in the assay on CP191 was “inactive” in each case. Moreover, the Potency result in the assay on CP192 and in the assay on CP194 was “inactive” each time.

For the compound `O=c1cc(O)c(Cl)c[nH]1`, the Potency entry with AS120, in the assay on ATS189, with ATS95, with C2A, in the assay on CP185 and in the assay on CP191 was “inactive” each time. Also, the Potency result in the assay with CP192, with CP194 and with CP201 was “inactive” throughout.

On to `C[C@]12C=CC(=O)C=C1CC[C@@H]1[C@@H]2C(=O)C[C@@]2(C)[C@H]1CC[C@]2(O)C(=O)CO`, for which the Potency result in the assay on AS120, in the assay with ATS189, in the assay on ATS95, with C2A, in the assay on CP185 and in the assay with CP191 was “inactive” each time. The Potency result with CP192, in the assay with CP194 and in the assay on CP201 was “inactive” in each case.

On to `CC(C)(Sc1cc(C(C)(C)C)c(O)c(C(C)(C)C)c1)Sc1cc(C(C)(C)C)c(O)c(C(C)(C)C)c1`, for which the Potency entry in the assay with AS120, with ATS189, in the assay with ATS95, with C2A, with CP185 and with CP191 was “inactive” each time. Besides, the Potency result with CP192, with CP194 and in the assay on CP201 was “inactive” throughout.
